Experimental data: PubChem BioAssay (NCATS)
Inconclusive results are not listed. A call without a number means that no potency is given here. Activity calls are given as the source filed them. The call rests on the fitted dose curve; in most records, active means well fitted cell-killing curve with a large enough effect; inconclusive means small, poorly fitted or top-dose-only effect, or effect the other way; inactive means no such curve, though single readings can be large or run the other way.

Test: qHTS of pediatric cancer cell lines to identify multiple opportunities for drug repurposing: Confirmatory screen for Rh30 cells (AID 1347126); further: nearly all actives have a fitted effect of over 55% in size
Details: Rh30 rhabdomyosarcoma cell viability; series mostly up to 45.9 µM
Procedure, shortened: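 Cells (500-1,000/well) rested 5 h, then received compounds for 48 h; metabolically active cells were measured by CellTiter-Glo luminescence. Final concentrations spanned up to 46 µM (MIPE, 11-point) or 0.59 nM-46 µM (NPC, 8-point) in primary screens, 11-point in follow-ups.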
Potency means the concentration at half of the fitted maximal effect.

Row | Structure (SMILES) | Potency
1 | CC1(C)CC(=O)c2c(C(F)(F)F)nn(-c3ccc(C(N)=O)c(NC4CCC(O)CC4)c3)c2C1 (stereo not drawn) | 0.369 µM (active)
2 | CC(C)(C)c1[nH]cnc1C=c1[nH]c(=O)c(=Cc2ccccc2)[nH]c1=O | 0.0202 µM (active)
3 | Cc1cc(CS(=O)(=O)c2ccccc2)cc(OCc2ccc(CN3CCC[C@H]3CO)cc2)c1 | inactive
4 | CCN(CCO)CCCOc1ccc2c(Nc3cc(CC(=O)Nc4cccc(F)c4)[nH]n3)ncnc2c1 | inactive
5 | CC(=O)N1CCN(c2ccc(OCc3nn(C)c(C)c3-c3cccc4c(CCCOc5cc(C)c(Cl)c(C)c5)c(C(=O)O)n(Cc5cccnc5)c34)cc2)CC1 | inactive
6 | O=C1NC(=O)C(c2cnc3ccccn23)=C1c1cn2c3c(cccc13)CN(C(=O)N1CCOCC1)CC2 | inactive
7 | Cc1ccccc1-n1c(Cn2nc(-c3cccc(O)c3)c3c(N)ncnc32)nc2cccc(C)c2c1=O | 13.1 µM (active)
8 | CCC(=O)N1CCN(c2ccc(-n3c(=O)ccc4cnc5ccc(-c6cnc7ccccc7c6)cc5c43)cc2C(F)(F)F)CC1 | inactive
9 | Nc1ncnc2c1ncn2[C@@H]1O[C@H](CO)[C@@H](O)[C@@H]1O | 11.7 µM (active)
10 | CCOC(=O)[C@H](CCc1ccccc1)N[C@@H](C)C(=O)N1CCCC1C(=O)O (stereo partly drawn) | 7.37 µM (active)
11 | CC1=C[C@@H]2[C@@H]([C@@H](O)C[C@@]3(C)[C@H]2C[C@@H](C)[C@]3(O)C(=O)CO)[C@@]2(C)Cc3cnn(-c4ccccc4)c3C=C12 | inactive
12 | CC[C@H](NC(=O)[C@H](C)NC)C(=O)N1C[C@@H](O)C[C@H]1Cc1c(-c2[nH]c3cc(F)ccc3c2C[C@H]2C[C@H](O)CN2C(=O)[C@H](CC)NC(=O)[C@H](C)NC)[nH]c2cc(F)ccc12 | inactive
13 | Cc1csc(-c2nnc(Nc3ccc(Oc4ncccc4-c4ccnc(N)n4)cc3)c3ccccc23)c1 | inactive
